# In PubChem BioAssay (NCATS):
# Values joined by “and” are separate entries in the source; they are usually repeats but may differ in a detail not shown here. Equal entries are not always repeated. Records with an inconclusive call do not appear. A call without a number means that no potency is given here. Active and inactive are the calls of the source. Unless noted, calls come from the whole dose curve; as a rule, active = well fitted curve in the direction sought with a large enough effect; inconclusive = small, poorly fitted or top-dose-only effect, or another doubt; inactive = no such curve, though single readings can be large; an effect the other way counts as inactive or inconclusive.
# Assays:
# [1] = target: Calcium and integrin-binding protein 1 (Homo sapiens) (UniProt Q99828); experiment: Primary qHTS for Identification of Calcium Integrin Binding Protein 1 (CIB1) Competitor (AID 1508620);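 note: GST tagged CIB1 binding a fluorescein labelled alphaIIb integrin peptide tracer; top concentration of the series differs between compounds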
# Calcium and integrin-binding protein 1 (Homo sapiens), sequence (Q99828 whole entry, looked up): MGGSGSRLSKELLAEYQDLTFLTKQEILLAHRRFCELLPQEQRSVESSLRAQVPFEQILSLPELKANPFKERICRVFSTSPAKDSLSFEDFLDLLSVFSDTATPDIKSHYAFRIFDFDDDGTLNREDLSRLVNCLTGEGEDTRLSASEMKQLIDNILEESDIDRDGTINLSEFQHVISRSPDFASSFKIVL
# Summary of the method: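 Fluorescence polarization competition: GST-tagged CIB1 (1 uM final) preincubated with compound 15 min at room temperature, then FITC-labelled alphaIIb peptide (100 nM final) added. After 15 min at room temperature, polarization read at Ex 480/Em 540.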
# [2] = qHTS to identify inhibitors of the type 1 interferon - major histocompatibility complex class I in skeletal muscle: primary screen against the NCATS Mechanism Interrogation Plate v5.0 (MIPE) Libary (AID 1347411); note: nearly all actives have a fitted effect of over 65% in size; note: potency is the fitted concentration of half-maximal effect
# Summary of the method: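 Cells were genome-edited human myoblasts carrying a HiBit tag on endogenous HLA-B. They were treated with IFN-beta (4.0 ng/ml) and titrated compounds (top 46 uM) for 24 hrs before lytic HiBiT detection.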
# [3] = Primary qHTS for small molecule stabilizers of the endoplasmic reticulum resident proteome: Secreted ER Calcium Modulated Protein (SERCaMP) assay (AID 1508630); note: potency is the fitted concentration of half-maximal effect
# Summary of the method: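 GLuc-SERCaMP-expressing SH-SY5Y cells, pretreated 16 h with compound, are challenged with thapsigargin to empty ER calcium stores; after 4 h, coelenterazine is added directly to the medium and luminescence is imaged.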
# [4] = target: Cytochrome P450 2D6 (Homo sapiens) (UniProt P10635); experiment: Cytochrome P450 family 2 subfamily D member 6 (CYP2D6) small molecule antagonists: luciferase biochemical (cell-free) qHTS assay (AID 1645840; active = well fitted curve in the direction sought with a large enough effect in the repeat runs; an effect the other way counts as inactive or inconclusive; note: nearly all actives have a fitted effect of over 55% in size; note: potency is the fitted concentration of half-maximal effect)
# Cytochrome P450 2D6 (Homo sapiens), sequence (P10635 whole entry, looked up): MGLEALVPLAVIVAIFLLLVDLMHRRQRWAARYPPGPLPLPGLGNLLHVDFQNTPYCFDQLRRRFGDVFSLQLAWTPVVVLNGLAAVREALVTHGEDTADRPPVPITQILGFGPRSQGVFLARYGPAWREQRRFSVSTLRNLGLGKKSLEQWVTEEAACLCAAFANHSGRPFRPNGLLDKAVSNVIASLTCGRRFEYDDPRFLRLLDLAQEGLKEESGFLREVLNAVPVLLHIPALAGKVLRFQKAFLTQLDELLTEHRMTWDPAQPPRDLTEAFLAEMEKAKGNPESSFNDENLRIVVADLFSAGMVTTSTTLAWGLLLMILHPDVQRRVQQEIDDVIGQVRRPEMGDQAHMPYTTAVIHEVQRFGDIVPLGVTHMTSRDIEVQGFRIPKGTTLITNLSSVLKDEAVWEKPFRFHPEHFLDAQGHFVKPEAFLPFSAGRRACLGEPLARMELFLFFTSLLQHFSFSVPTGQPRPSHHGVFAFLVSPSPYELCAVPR
# Summary of the method: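 P450-Glo luminescent screen: recombinant CYP2D6 enzyme–proluciferin substrate mix preincubated with compound 10 min at room temperature, then NADPH regeneration added for 1 h at room temperature. Detection reagent added for 20 min; luciferin light read as relative luminescence units.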
# [5] = Validation qHTS assay for inhibitors of Activation Induced Cytidine Deaminase (AID): UDG Counterscreen signal (AID 1347427)
# Summary of the method: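 Counterscreen read of UDG activity (2 U/mL, 4/3x) in the FRET deamination format with AID (1 uM, 4/3x), DJC20/DJC23 substrates (250 nM, 4x), 4 h at room temperature. NaOH stop, fluorescence at 560 ex/665 em.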
# [6] = target: Single-stranded DNA cytosine deaminase (Homo sapiens) (UniProt Q9GZX7); experiment: Validation qHTS assay for inhibitors of Activation Induced Cytidine Deaminase (AID): AID signal (AID 1347429)
# Single-stranded DNA cytosine deaminase (Homo sapiens), sequence (Q9GZX7 whole entry, looked up): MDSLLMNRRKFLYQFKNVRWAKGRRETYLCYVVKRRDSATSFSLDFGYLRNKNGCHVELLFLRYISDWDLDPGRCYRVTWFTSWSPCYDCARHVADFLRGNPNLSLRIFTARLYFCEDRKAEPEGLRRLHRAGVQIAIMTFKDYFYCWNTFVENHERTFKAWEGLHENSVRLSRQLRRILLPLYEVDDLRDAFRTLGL
# Summary of the method: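 In this coupled qHTS, AID deaminates a FRET-labelled ssDNA substrate in the presence of UDG over 4 hr at room temperature. Compounds span up to 114 uM final.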
# [7] = Primary qHTS for inhibitors of La Crosse Virus (LACV) - induced cell death in SH-SY5Y cells (AID 1508616);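 note: top concentration of the series differs between compounds; higher means more rescue of cells from virus-induced death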
# Summary of the method: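 Readout was luminescence from ATPLite 1step added after a 6-day LACV infection (0.01 MOI) of SH-SY5Y cells that had received pin-transferred compound 24 hr after seeding.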
# [8] = target: Calcium and integrin-binding protein 1 (Homo sapiens) (UniProt Q99828); experiment: Confirmatory qHTS for Identification of Calcium Integrin Binding Protein 1 (CIB1) Competitor (AID 1508617); note: potency is the fitted concentration of half-maximal effect; nearly all actives have a fitted effect of over 65% in size
# Summary of the method: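 Compounds at up to 114 uM final met 1 uM GST-tagged CIB1 for 15 min at room temperature (HEPES pH 7.4, 5 mM CaCl2). FITC-labelled alphaIIb peptide, 100 nM, added; polarization read after 15 min more.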
# [9] = target: Protein phosphatase 1D (Homo sapiens) (UniProt O15297); experiment: RapidFire Mass Spectrometry qHTS Assay for Modulators of WT P53-Induced Phosphatase 1 (WIP1) (AID 1347424);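 note: amount of dephosphorylated VEPPL-S-QETFS peptide product formed by WIP1; series mostly up to about 63 µM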
# Protein phosphatase 1D (Homo sapiens), sequence (O15297 whole entry, looked up): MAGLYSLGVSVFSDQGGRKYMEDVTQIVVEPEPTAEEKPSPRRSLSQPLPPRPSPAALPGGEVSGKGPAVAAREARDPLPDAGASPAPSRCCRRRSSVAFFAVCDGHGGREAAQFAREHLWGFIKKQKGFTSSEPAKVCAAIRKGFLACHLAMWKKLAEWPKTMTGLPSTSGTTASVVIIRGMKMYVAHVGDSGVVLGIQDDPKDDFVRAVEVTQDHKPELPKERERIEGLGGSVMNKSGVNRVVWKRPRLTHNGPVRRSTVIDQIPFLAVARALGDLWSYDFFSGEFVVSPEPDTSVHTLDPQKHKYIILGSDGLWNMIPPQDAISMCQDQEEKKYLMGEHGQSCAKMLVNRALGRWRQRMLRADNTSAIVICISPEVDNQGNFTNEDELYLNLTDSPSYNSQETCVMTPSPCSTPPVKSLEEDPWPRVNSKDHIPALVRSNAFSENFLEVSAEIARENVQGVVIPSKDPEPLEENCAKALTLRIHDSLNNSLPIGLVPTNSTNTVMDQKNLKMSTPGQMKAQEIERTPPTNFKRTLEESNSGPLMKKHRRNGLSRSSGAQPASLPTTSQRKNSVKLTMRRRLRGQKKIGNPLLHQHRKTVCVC
# Summary of the method: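 10 nM WIP1 preincubated with compounds 1 hr at room temperature in pH 7.5 Tris buffer with 30 mM MgCl2, 1 mM TCEP; 2 uM VEPPL-pS-QETFS phosphopeptide for 5 min, formic acid quench; dephosphorylated product quantified by RapidFire MS against labelled standard.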
# [10] = target: Protein phosphatase 1D (Homo sapiens) (UniProt O15297); experiment: Rhodamine-PBP qHTS Assay for Modulators of WT P53-Induced Phosphatase 1 (WIP1) (AID 1347425)
# Summary of the method: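 The read-out is the change in Rhodamine-PBP fluorescence (f1 - f0, ex 525/em 598 nm) as Pi is released, read each minute for 11 min. Final reaction: 5 nM WIP1, 10 uM phosphopeptide VEPPL-pS-QETFS, 10 uM Rh-PBP, 50 mM Tris-HCl pH 7.5, 30 mM MgCl2. Compound was preincubated with enzyme for 1 hour at room temperature.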
# [11] = target: Cytochrome P450 3A4 (Homo sapiens) (UniProt P08684); experiment: Cytochrome P450 family 3 subfamily A member 4 (CYP3A4) small molecule antagonists: luciferase qHTS assay (AID 1645841; active = well fitted curve in the direction sought with a large enough effect in the repeat runs; an effect the other way counts as inactive or inconclusive; note: nearly all actives have a fitted effect of over 45% in size)
# Cytochrome P450 3A4 (Homo sapiens), sequence (P08684 whole entry, looked up): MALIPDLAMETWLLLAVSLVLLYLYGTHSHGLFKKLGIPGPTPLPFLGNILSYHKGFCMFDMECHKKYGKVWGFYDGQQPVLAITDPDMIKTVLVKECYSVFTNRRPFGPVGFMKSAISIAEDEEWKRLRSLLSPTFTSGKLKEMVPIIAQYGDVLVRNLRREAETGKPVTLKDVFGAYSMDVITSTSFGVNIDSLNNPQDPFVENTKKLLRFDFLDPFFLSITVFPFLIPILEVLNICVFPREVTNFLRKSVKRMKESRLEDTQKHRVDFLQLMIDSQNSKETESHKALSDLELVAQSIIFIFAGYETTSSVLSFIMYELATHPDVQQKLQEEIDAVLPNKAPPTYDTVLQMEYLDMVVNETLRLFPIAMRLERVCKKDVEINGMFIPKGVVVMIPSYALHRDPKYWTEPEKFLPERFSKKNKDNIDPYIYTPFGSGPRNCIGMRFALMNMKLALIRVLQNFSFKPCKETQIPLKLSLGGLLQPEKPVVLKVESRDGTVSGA
# Summary of the method: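 P450-Glo CYP3A4 enzyme with proluciferin substrate preincubated 10 min with compound at room temperature, then NADPH regeneration 1 h. Luciferin detection reagent added for 20 min; luminescence recorded. Ketoconazole positive control.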
# [12] = A High-Content qHTS Against Drug Library for the Identification of Small Molecules that Inhibit DYT1 Early Onset Primary Dystonia-Associated Cell Pathology (AID 1645839; calls by dose curve; note: series mostly up to about 46 µM)
# Summary of the method: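 Flp-In T-REx 293 cells with tetracycline-inducible EGFP-delE hTOR1A (WT EGFP-hTOR1A as reference), 800 cells/well; compound added with tetracycline, 48 h at 37 C. Fixed, permeabilized cells imaged; %pathology (punctate TorsinA) primary, cell count counterscreen.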
structure (smiles),measurement,setting,value
CN(C)CCC=C1c2ccccc2COc2ccc(CC(=O)O)cc21,Potency,[1],inactive
COC1CCC(N(C(=O)C2CCC(C)CC2)c2cc(C3=CCCCC3)sc2C(=O)O)CC1 (stereo unspecified),Potency,[2],inactive
same,Potency,[1],inactive
same,Potency,[3],inactive
same,Potency,[4],inactive
Nc1ncnc2c1nc(Cl)n2[C@@H]1O[C@H](CO)[C@@H](O)[C@@H]1O,Potency,[2],inactive
same,Potency,[1],inactive
same,Potency,[3],inactive
CC(C)C(C)C=CC(C)C1CCC2C3=CC=C4CC(O)CCC4(C)C3CCC21C (stereo unspecified),Potency,[2],inactive
same,Potency,[1],inactive
same,Potency,[3],1.49 µM (active)
CCCCCN(C)CCC(O)(P(=O)(O)O)P(=O)(O)O,outcome,[5],inactive
same,Potency,[6],inactive
same,outcome,[7],inactive
same,Potency,[1],inactive
same,Potency,[3],inactive
CCc1ccc(C=C2SC(=S)NC2=O)cc1,Potency,[8],8.91 µM (active)
same,Potency,[3],inactive
NC(=O)c1cnc(-c2ccc(C3(N)CCC3)cc2)c(-c2ccccc2)c1,Potency,[2],inactive
same,Potency,[3],inactive
CCOC(=O)C1=C(N)Oc2ccc(Br)cc2C1C(C#N)C(=O)OCC (stereo unspecified),Potency,[2],inactive
same,Potency,[1],inactive
same,Potency,[3],inactive
same,Potency,[4],13.5 µM (active) and 16.9 µM (active) and 23.9 µM (active)
Cc1c[nH]c(C=C2C(=O)Nc3ccccc32)c1CCC(=O)O,Potency,[1],inactive
Cc1ccc(F)c(NC(=O)Nc2ccc(-c3cccc4[nH]nc(N)c34)cc2)c1,Potency,[1],inactive
O=C(O)C=Cc1ccc(O)c(O)c1,Potency,[1],inactive
c1ccc2c(-c3cnn4cc(-c5ccc(N6CCNCC6)cc5)cnc34)ccnc2c1,Potency,[2],7.39 µM (active)
same,Potency,[1],inactive
same,Potency,[3],inactive
same,Potency,[4],inactive
O=C(Nc1ccccc1Br)N[C@@H]1CCN(c2ccc(C(F)(F)F)cn2)C1,Potency,[2],inactive
same,Potency,[1],inactive
same,Potency,[3],inactive
same,Potency,[4],15.1 µM (active)
O=C(NCc1ccncc1)C12C[C@H]3C[C@@H](C1)CC(c1ccc(Cl)cc1)(C3)C2,Potency,[2],inactive
same,Potency,[1],inactive
same,Potency,[3],inactive
CC(=O)Oc1cc2c(s1)CCN(C(C(=O)C1CC1)c1ccccc1F)C2 (stereo unspecified),outcome,[9],inactive
same,outcome,[10],inactive
same,outcome,[7],inactive
same,Potency,[1],inactive
same,Potency,[3],inactive
same,Potency,[4],11 µM (active) and 10.7 µM (active)
COc1cccc2c1CCCC2CCCN1CCN(C2CCCCC2)CC1 (stereo unspecified),Potency,[2],inactive
same,Potency,[1],inactive
same,Potency,[3],inactive
same,Potency,[4],2.13 µM (active)
same,outcome,[11],inactive
O=C(NC1CCOCC1)c1ccc(-c2cc(-c3cn[nH]c3-c3ccccn3)ccn2)cc1,Potency,[2],inactive
same,Potency,[1],inactive
same,Potency,[3],inactive
same,Potency,[4],inactive
CC(C)OC(=O)C(C)(C)Oc1ccc(C(=O)c2ccc(Cl)cc2)cc1,outcome,[9],inactive
same,outcome,[10],inactive
same,outcome,[5],inactive
same,Potency,[6],inactive
same,Potency,[3],inactive
same,Potency,[12],inactive
same,Potency,[4],inactive
CC(C)[C@H](CO)Nc1nc(Nc2ccc(C(=O)O)c(Cl)c2)c2ncn(C(C)C)c2n1,Potency,[2],inactive
same,Potency,[1],inactive
same,Potency,[3],inactive
Cc1cnc(C(=O)O)c[n+]1[O-],Potency,[2],inactive
same,Potency,[1],inactive
same,Potency,[4],inactive
N[C@H](CSC(c1ccccc1)(c1ccccc1)c1ccccc1)C(=O)O,Potency,[2],inactive
same,Potency,[1],inactive
same,Potency,[3],inactive
CN[C@@H](C)C(=O)N[C@H]1CN(C(=O)CC(C)C)CC[C@H]2CC[C@@H](C(=O)NC(c3ccccc3)c3ccccc3)N2C1=O,Potency,[2],inactive
same,Potency,[1],inactive
same,Potency,[3],inactive
same,Potency,[4],inactive
O=c1c(-c2ccc(O)cc2)coc2cc(O)ccc12,outcome,[7],inactive
same,Potency,[1],inactive
same,Potency,[3],inactive
same,Potency,[4],inactive
CCn1c(C(=O)N(C2CC2)C2CC2)cc2c3c(ncn3C)c(Nc3cc(C)n(C)n3)nc21,Potency,[2],inactive
same,Potency,[1],inactive
same,Potency,[3],inactive
same,Potency,[4],inactive
O=C(O)c1cc(O)c2c(c1)C(=O)c1cccc(O)c1C2=O,Potency,[2],inactive
same,Potency,[3],inactive
Cc1ccc(C(=O)Nc2cccc(C(F)(F)F)c2)cc1Nc1nc(-c2cccnc2)nc2c1cnn2C,Potency,[2],33 µM (active)
same,Potency,[1],inactive
same,Potency,[3],inactive
COCCOc1nc(-c2ccc(Cl)c(Cl)c2)n(-c2ccc(NC(=O)CCl)cc2)n1,Potency,[2],5.23 µM (active)
same,Potency,[1],inactive
same,Potency,[4],0.756 µM (active)
CN(C)Cc1ccc(-c2nc3cccc4c3n2CCNC4=O)cc1,Potency,[2],14.7 µM (active)
same,Potency,[1],inactive
same,Potency,[3],inactive
N#CC1(c2ccc(NC(=O)c3cccnc3NCc3ccncc3)cc2)CCCC1,Potency,[2],inactive
same,Potency,[1],inactive
same,Potency,[3],inactive
Cc1c(NC(=O)c2ccc(C(C)(C)C)cc2)cccc1-c1cn(C)c(=O)c(Nc2ccc(C(=O)N3CCOCC3)cc2)n1,Potency,[2],inactive
same,Potency,[1],inactive
same,Potency,[3],inactive
same,Potency,[4],inactive
O=c1cc(-c2cccc3c2Sc2ccccc2S3)oc(N2CCOCC2)c1,Potency,[2],inactive
same,Potency,[1],inactive
same,Potency,[3],inactive
NC(=O)c1cccc2[nH]c(-c3ccc([C@H]4CCCN4)cc3F)nc12,Potency,[1],inactive
Cc1nc(N)sc1-c1ccnc(Nc2ccc(N3CCOCC3)cc2)n1,Potency,[2],3.7 µM (active)
same,Potency,[1],inactive
same,Potency,[3],inactive
same,Potency,[4],inactive
O=c1[nH]cnc2c1ncn2[C@H]1CC[C@@H](CO)O1,outcome,[9],inactive
same,outcome,[10],inactive
same,outcome,[7],inactive
same,Potency,[1],inactive
same,Potency,[3],inactive
same,Potency,[12],inactive
same,outcome,[11],inactive
O=c1cc(CN2CCOCC2)occ1OCCCCCSc1ccnc2cc(C(F)(F)F)ccc12,Potency,[1],inactive
same,Potency,[3],inactive
COc1ccc(Cc2ccc(NC(N)=O)cc2)cc1-c1cccc(Cl)c1,Potency,[1],inactive
CS(=O)(=O)N(Cc1ccco1)CC(O)Cn1c2ccccc2c2ccccc21 (stereo unspecified),Potency,[1],inactive
CCN(CC)CCOc1ccc(C(=C(Cl)c2ccccc2)c2ccccc2)cc1,Potency,[1],inactive
Nc1nc(F)nc2c1ncn2[C@@H]1O[C@H](COP(=O)(O)O)[C@@H](O)[C@H]1O,Potency,[1],inactive
CO[C@H]1C=CO[C@@]2(C)Oc3c(C)c(O)c4c(O)c(c5c(c4c3C2=O)NC2(CCN(CC(C)C)CC2)N=5)=NC(=O)C(C)=CC=C[C@H](C)[C@H](O)[C@@H](C)[C@@H](O)[C@@H](C)[C@H](OC(C)=O)[C@H]1C,Potency,[1],inactive
COc1cc2nc(-c3ccc(N4CCN(C)CC4)cc3)nc(NCCN3CCOCC3)c2cc1OC,Potency,[1],inactive
N[C@@]1(C(=O)O)CS(=O)(=O)[C@H]2[C@H](C(=O)O)[C@H]21,Potency,[1],inactive
same,Potency,[3],inactive
N#CC(=C(N)Sc1ccccc1N)C(C#N)=C(N)Sc1ccccc1N,Potency,[1],inactive
same,Potency,[3],inactive
